The structures appear in SMILES notation. The panel holds about 79,000 compounds, 15% with a hit somewhere; the sample as a whole holds those more often. A number with no mark means an inactive call. Calls of active or inactive are those of the source. Cut-off read from the data, not from the text of the source: active = growth inhibition above about 70%; inactive = the rest.

For 21 compounds, growth inhibition results are on record in PubChem BioAssay (NCI).

Assay [1] is described as follows: NCI Yeast Anticancer Drug Screen. Data for the rad50 strain (AID 155).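 Note: 0% = growth of vehicle-only cultures of the same strain.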 As to conditions: S. cerevisiae rad50 strain growth inhibition; at 50.0 µM; stronger effect = higher value. In outline:
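Relative growth inhibition (compound vs vehicle) was measured in yeast with a defined repair-gene alteration.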

Assay [2] can be described thus: NCI Yeast Anticancer Drug Screen. Data for the mec2-1 strain (AID 157). As to conditions: S. cerevisiae mec2-1 strain, at 50.0 µM, stronger effect = higher value. In outline: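 Growth inhibition is read against vehicle-treated controls after compound exposure of the mec2-1 yeast strain, which is defective in DNA damage repair or cell cycle control.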
The nature of assay [3]: NCI Yeast Anticancer Drug Screen. Data for the sgs1 mgt1 strain (AID 161).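 Note: 0% = growth of cultures given vehicle only.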 As to conditions: S. cerevisiae sgs1 mgt1 strain, at 50.0 µM, stronger effect = higher value. In outline: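 Compounds are added to genetically altered yeast, and growth is compared with cultures given vehicle alone to give percent inhibition.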
A short description of assay [4]: NCI Yeast Anticancer Drug Screen. Data for the cln2 rad14 strain (AID 165).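 Note: 0% = growth equal to vehicle treated cultures.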 As to conditions: S. cerevisiae cln2 rad14 strain, at 50.0 µM, stronger effect = higher value. In outline: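 Growth inhibition, relative to vehicle-treated controls, is the read-out. The test organism is a yeast strain with defined genetic alterations, cln2 rad14.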
A short description of assay [5]: NCI Yeast Anticancer Drug Screen. Data for the bub3 strain (AID 167). As to conditions: S. cerevisiae bub3 mutant strain, at 50.0 µM, stronger effect = higher value. In outline: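 Screening used yeast with an engineered genetic alteration affecting cell cycle control. Compound-exposed cultures were compared with vehicle cultures, and reduced growth was taken as inhibition.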

Assay [6] is described as follows: NCI Yeast Anticancer Drug Screen. Data for the mlh1 rad18 strain (AID 175). As to conditions: S. cerevisiae mlh1 rad18 strain growth inhibition; at 50.0 µM; stronger effect = higher value. In outline: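 Cells of a genetically altered yeast strain, deficient in DNA damage repair, were treated with compound. Their growth was then compared with that of vehicle-treated cultures to give inhibition.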

For `O=C(Nc1ccc(CCO)cc1)Nc1ccc(Cl)cc1[N+](=O)[O-]`, the growth inhibition in assay [1] was -6.35%; in assay [2], 34.9%; in assay [3], 25.8%; in assay [4], -18.7%; in assay [5], 21.6%; in assay [6], 17.6%.
Regarding `Cc1ccc2cccc(C)c2n1`, the growth inhibition is -14.9% in assay [1]; -26.6% in assay [2]; -45.3% in assay [3]; -6.7% in assay [4]; -29.6% in assay [5]; -23.5% in assay [6].
For the compound `CC(C)=NNS(=O)(=O)c1ccc(C)cc1`, the growth inhibition in assay [1] was -7.7%; in assay [2] it was 14.6%; in assay [3], 2.65%; in assay [4] it was 7.2%; in assay [5], -14.2%; in assay [6], -7.55%.
On to `O=C(NC1CCCCC1NC(c1ccccc1)(c1ccccc1)c1ccccc1)C(=O)NC1CCCCC1NC(c1ccccc1)(c1ccccc1)c1ccccc1` (stereo unspecified), for which the growth inhibition in assay [1] was -33.9%; in assay [2] it was -22.4%; in assay [3], -13.7%; in assay [4], 12.1%; in assay [5], -10.1%; in assay [6], -2.35%.
Turning to `CCCCCCCCCCCCNc1ncnc2c1cnn2C`, the growth inhibition in assay [1] was -9.1%; in assay [2], -14.4%; in assay [3], -1.25%; in assay [4], -47.2%; in assay [5] it was 23.9%; in assay [6] it was -25.2%.
For `CSc1nnc(CCC(=O)Nc2ccc(Cl)cc2Cl)o1`, the growth inhibition is 0.75% in assay [1]; 12.5% in assay [2]; 10.9% in assay [3]; 10.3% in assay [4]; 14.4% in assay [5]; -10.2% in assay [6].
As to `O=c1[nH]c(-c2ccncc2)nnc1-c1ccc(Cl)cc1`, the growth inhibition was -4.4% in assay [1]; -8.1% in assay [2]; -11.5% in assay [3]; -26.9% in assay [4]; 2.15% in assay [5]; -14.1% in assay [6].
In the case of `Cc1ccc(C(C)C)c(OC2OC(C(=O)O)C(O)C(O)C2O)c1` (stereo unspecified), the growth inhibition in assay [1] is 5.95%; in assay [2], 13.9%; in assay [3] it was -9%; in assay [4], -33.7%; in assay [5], 10.9%; in assay [6] it was -10.4%.
`CCOC(=O)c1nc2ccc(OC)cc2c2c1Cc1ccccc1-2`: the growth inhibition was -8.55% in assay [1]; -20.9% in assay [2]; -22.1% in assay [3]; 8.3% in assay [4]; 0.55% in assay [5]; -24.4% in assay [6].
Regarding `Cc1cccc(/C=N/NC(=S)N2CCCCCC2)n1`, the growth inhibition was 89.3% (active) in assay [1]; 93.2% (active) in assay [2]; 92.1% (active) in assay [3]; 92.8% (active) in assay [4]; 92.2% (active) in assay [5]; 89% (active) in assay [6].
With `O=C(Cc1ccccc1)c1ccc(N2CCOCC2)cc1`, the growth inhibition in assay [1] was 21.5%; in assay [2], -19.2%; in assay [3], 11.5%; in assay [4] it was 13.2%; in assay [5] it was 26.1%; in assay [6] it was 25.7%.
For the compound `Cc1cccc(Cl)c1NC(=O)Nc1ccc(C#N)cc1`, the growth inhibition is 15.4% in assay [1]; -10.6% in assay [2]; 17.9% in assay [3]; 5.35% in assay [4]; -3.45% in assay [5]; -1% in assay [6].
As to `Oc1ccccc1-c1cc(-c2ccccc2)nc(NCCCCCCNc2nc(-c3ccccc3)cc(-c3ccccc3O)n2)n1`, the growth inhibition in assay [1] was 9.85%; in assay [2], 3.9%; in assay [3] it was -12.1%; in assay [4], -24.2%; in assay [5] it was -6.4%; in assay [6], 11.2%.
Take `O=C1NC(=O)/C(=C/CCCO)N1`: the growth inhibition in assay [1] was 2.85%; in assay [2], -5.3%; in assay [3], -10.4%; in assay [4], -8.95%; in assay [5], -0.25%; in assay [6] it was -6.6%.
Turning to `O=c1nc(OCCO)c([N+](=O)[O-])c(C(Cl)(Cl)Cl)[nH]1`, the growth inhibition in assay [1] is 61.4%; in assay [2], 89.5% (active); in assay [3] it was 81.7% (active); in assay [4], 36.4%; in assay [5], 80.5% (active); in assay [6], 92.3% (active).
With `NC(=S)N/N=C\c1nccc2ccsc12`, the growth inhibition in assay [1] was 10.4%; in assay [2] it was -5.7%; in assay [3] it was -9.35%; in assay [4] it was -29.9%; in assay [5], -0.05%; in assay [6] it was 2.7%.
On to `CCC(O)(c1ccccc1)C(O)c1ccccc1` (stereo unspecified), for which the growth inhibition was -2.35% in assay [1]; 8.9% in assay [2]; -4.4% in assay [3]; 3.8% in assay [4]; 4.95% in assay [5]; -15.8% in assay [6].
For `COc1nc(NC2OCC(OC(C)=O)C(OC(C)=O)C2OC(C)=O)c(-c2csc(N)n2)c(=O)n1C` (stereo unspecified), the growth inhibition was -1.9% in assay [1]; -21.9% in assay [2]; -14.6% in assay [3]; 13.6% in assay [4]; -2.3% in assay [5]; 6.85% in assay [6].
On to `COc1cc(C=C(C#N)C#N)ccc1OC(=O)c1cc(OC)c(OC)c(OC)c1`, for which the growth inhibition was -1.5% in assay [1]; -5.6% in assay [2]; 15.8% in assay [3]; 2.2% in assay [4]; 4.45% in assay [5]; -6.25% in assay [6].
On to `C1OC2OC3OCOC3C2O1` (stereo unspecified), for which the growth inhibition in assay [1] was 16.4%; in assay [2] it was 2.85%; in assay [3] it was -2.1%; in assay [4], -58.2%; in assay [5] it was 17%; in assay [6], -8.8%.
Turning to `COc1ccc(-c2cc(=O)c3c([nH]2)CCCC3)cc1`, the growth inhibition is -10.9% in assay [1]; -6.95% in assay [2]; -11.2% in assay [3]; -16.8% in assay [4]; -4.3% in assay [5]; 5.55% in assay [6].
